Test results taken from PubChem BioAssay AID2158 (National Center for Advancing Translational Sciences (NCATS), 2009).
Several values for one entry are separate records, joined by “and”; a condition that tells them apart may be missing. Identical values can stand only once. Records with an inconclusive call do not appear. Activity calls are given as the source filed them. The call rests on the fitted dose curve; in most records, active means well fitted inhibition curve with a large enough effect; inconclusive means small, poorly fitted or top-dose-only effect; inactive means no such curve, though single readings can be large or run the other way.

Each molecule was assayed against Cruzipain (Trypanosoma cruzi) (UniProt P25779) (assay: Confirmation qHTS Assay for Inhibitors of Cruzain). Conditions: purified cruzain, Z-FR-AMC fluorescence, 0.01% Triton.
How it was run: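 Purified cruzain, 1.5 nM, pre-incubated 15 min at room temperature with compound in 100 mM sodium acetate pH 5.5, 5 mM DTT, 0.01% Triton X-100. Then 2 uM Z-FR-AMC added; AMC fluorescence (ex 360/em 450 nm) increase over 60 s gave reaction progress.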
Further: nearly all actives have a fitted effect of over 40% in size.
Potency means the concentration at half of the fitted maximal effect.
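Wherever activity change, negative = inhibition is given: plate controls were uninhibited enzyme control for no effect and buffer wells lacking enzyme for full effect.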

Cruzipain (Trypanosoma cruzi), sequence (P25779 123-467 limits assumed): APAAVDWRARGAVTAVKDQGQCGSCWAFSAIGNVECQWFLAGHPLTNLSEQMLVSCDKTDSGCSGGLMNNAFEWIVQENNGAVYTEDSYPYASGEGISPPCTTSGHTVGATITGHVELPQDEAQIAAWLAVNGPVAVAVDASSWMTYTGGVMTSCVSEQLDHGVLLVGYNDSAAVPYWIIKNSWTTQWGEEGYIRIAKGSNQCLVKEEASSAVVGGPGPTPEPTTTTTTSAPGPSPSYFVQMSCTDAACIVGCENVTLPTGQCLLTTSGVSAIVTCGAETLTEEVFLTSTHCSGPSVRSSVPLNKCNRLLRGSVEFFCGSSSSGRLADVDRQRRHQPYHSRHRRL

| SMILES | Potency | activity change, negative = inhibition |
| --- | --- | --- |
| CC1=CC(=NOC(=O)/C=C/c2ccccc2)C=C(C)C1=O | 3.98 µM (active) | – |
| O=C(NCCc1nc2ccccc2n1CCCCOc1ccccc1)C1CCCCC1 | 0.562 µM (active) | – |
| COc1ccc(/C=C/C(=O)Nc2ccc(-n3nncc3-c3ccc(Br)cc3)cc2)cc1OC | 12.6 µM (active) | – |
| CC[C@@H](C)[C@H](NC(=O)OC(C)(C)C)c1nnc(S(=O)(=O)Cc2cc(C)ccc2C)o1 | 14.1 µM (active) | – |
| O=C(Cn1cc(CNC(=O)C2CCCCC2)nn1)Nc1cc(C(F)(F)F)ccc1Cl | – | 0.597% (inactive) |
| COc1ccccc1CCNC(=O)CNC(=O)Cc1cccc2ccccc12 | – | 5.36% (inactive) |
| O=C(NCc1ccco1)c1ccc2nc3sc4c(c3c(=O)n2c1)CCCC4 | 28.2 µM (active) | – |
| N#CN1CCC(NC(=O)c2ccc(F)cc2)CC1 | – | 0.471% (inactive) |
| O=C(COC(=O)CNC(=O)C1CCCCC1)NC1CC1 | 15.8 µM (active) | – |
| COc1nc(C#N)nc(N2CCCC2)n1 | 3.98 µM (active) | – |
| COc1ccc(OCCn2c(CCNC(=O)C3CCCCC3)nc3ccccc32)cc1 | 1.12 µM (active) | – |
| O=C(CNC(=O)c1ccccc1)OC(Cc1ccccc1)C(=O)Nc1cc(C(F)(F)F)ccc1Cl (stereo not drawn) | 7.08 µM (active) | – |
| Cn1nc(-c2ccc(Cl)cc2)nc2c(=O)n(C)c(=O)nc1-2 | 0.891 µM (active) | – |
| Cc1cc2c(C)cc(=O)oc2c2c1NCCC2 | – | -19.4% (inactive) |
| Cc1ccc(OCCCCn2c(CCNC(=O)C3CCCCC3)nc3ccccc32)cc1 | 1.12 µM (active) | – |
| COc1ccc(-c2cnnn2-c2ccc(NC(=O)/C=C/c3ccc(OC)c(OC)c3)cc2)cc1 | 15.8 µM (active) | – |
| Cn1nc(-c2cccnc2)nc2c(=O)n(C)c(=O)nc1-2 | 1.12 µM (active) | – |
| CNc1oc(Cc2ccccc2)nc1S(=O)(=O)c1ccccc1 | 7.08 µM (active) | – |
| O=C(NCc1ccc2c(c1)OCO2)c1ccc2c(c1)N(Cc1c(F)cccc1Cl)C(=O)c1ccccc1S2 | – | 3.42% (inactive) |
| COc1ccc(C)cc1NC(=O)C(OC(=O)CNC(=O)c1ccccc1)c1ccccc1 (stereo not drawn) | 8.91 µM (active) | – |
| O=C(CNC(=O)c1ccc(-c2ccccc2)cc1)OC(C(=O)Nc1cc(C(F)(F)F)ccc1Cl)c1ccccc1 (stereo not drawn) | – | -19.3% (inactive) |
| Cc1ccccc1OCC(=O)NCC(=O)OCC(=O)c1ccc([N+](=O)[O-])cc1 | 35.5 µM (active) | – |
| COc1cccc(OC)c1-c1nn2c(-c3n[nH]c4c3CCC4)nnc2s1 | – | -13% (inactive) and -10.1% (inactive) |
